Screening results: PubChem, Sanford-Burnham Center for Chemical Genomics
CYP2C9 inhib – blockers of cytochrome P450 2C9 activity – biochemical, luminescence, ADME assay, primary screen; P11712; CYP2C9 Supersomes, luciferin-H conversion; inhibition, % at 5 µM; 96,000 tested, 20% active; AID 777, 2007;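 active means blocking of liver enzyme CYP2C9 beyond about 50% at 5 µM, limit read from the data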
Target sequence (P11712 whole entry, looked up): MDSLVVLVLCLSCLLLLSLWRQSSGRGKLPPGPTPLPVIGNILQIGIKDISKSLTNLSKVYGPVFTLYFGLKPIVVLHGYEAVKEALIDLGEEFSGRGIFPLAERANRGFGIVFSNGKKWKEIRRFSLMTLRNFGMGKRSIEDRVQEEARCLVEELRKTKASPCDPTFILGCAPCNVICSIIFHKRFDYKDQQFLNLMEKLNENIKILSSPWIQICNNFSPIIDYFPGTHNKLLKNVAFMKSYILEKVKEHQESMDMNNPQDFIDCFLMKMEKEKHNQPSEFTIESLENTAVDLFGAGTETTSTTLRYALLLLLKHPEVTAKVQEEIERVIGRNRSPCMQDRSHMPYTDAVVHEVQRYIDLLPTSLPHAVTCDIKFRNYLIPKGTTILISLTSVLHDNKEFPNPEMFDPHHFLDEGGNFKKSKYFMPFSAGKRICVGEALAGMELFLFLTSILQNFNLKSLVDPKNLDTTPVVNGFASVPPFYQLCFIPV
CYP2C19 act – human CYP2C19 activators, primary screen, biochemical, luminescence; recombinant CYP2C19, luciferin-H EGE luminescence; hits give high values; 0 = fully inhibited enzyme, 1 = untreated enzyme; activation factor at 5 µM; 96,000 tested, under 10 active;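 active means activation factor of at least 2 at 5 µM in the primary screen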;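 further: 0 = wells with 2.5 mM tranylcypromine and 1 = vehicle-only wells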
CYP2C19 inh – blockers of cytochrome P450 2C19 activity – biochemical, luminescence, ADME assay, primary screen; AID 778, 2007; 96,000 tested, 21% active; P33261; CYP2C19 Supersomes, luciferin-H EGE luminescence, 30 min; inhibition, % at 5 µM;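 active means CYP2C19 inhibition above a set limit at 5 µM in the primary screen, cut at about 50% in these data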;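 further: plate controls were negative control wells for no effect and 2.5 mM tranylcypromine positive control for full effect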
CYP2C9 activ – human CYP2C9 activators, primary screen, biochemical, luminescence; activation factor at 5 µM; Cytochrome P450 2C9 (Homo sapiens), P11712; recombinant CYP2C9, luciferin-H conversion; hits give high values; factor 1 = untreated enzyme, 0 = blocked; 96,000 tested, 1.4% active;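 active means activation factor of 2 or more for CYP2C9 at a 5 µM dose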;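 further: 0 = sulfaphenazole-blocked wells and 1 = vehicle-only wells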
The depositor's hits bear a star. Only some compounds are listed: those with a hit (about 31% of all), similar ones and a draw of the others.

How did COC(=O)c1ccc(NC(=O)C23CCC(C)(C(=O)O2)C3(C)C)cc1 (stereo not given) do in these assays?
CYP2C9 inhib: 2; CYP2C19 act: 1; CYP2C19 inh: 0; CYP2C9 activ: 1

Results for CC(NC(=O)c1cccnc1)C(c1cccs1)N1CCN(C)CC1 (stereo not given) ?
CYP2C9 inhib: 1; CYP2C19 act: 0.9; CYP2C19 inh: 9; CYP2C9 activ: 1

Results for Cc1c(NS(=O)(=O)c2ccccc2)cc(Cl)c(O)c1C ?
CYP2C9 inhib: -150; CYP2C19 act: 0; CYP2C19 inh: 99*; CYP2C9 activ: 2.5*

Results for CCC(C)(C)n1nnnc1CN1CCN(c2nc3cc(OC)ccc3cc2C#N)CC1 ?
CYP2C9 inhib: 5; CYP2C19 act: 0.7; CYP2C19 inh: 30; CYP2C9 activ: 0.9

What do the screens show for `Cc1cccc(-c2noc(CCCC(=O)Nc3cccnc3)n2)c1`?
CYP2C9 inhib: 12; CYP2C19 act: 0.8; CYP2C19 inh: 18; CYP2C9 activ: 0.9

Results for CCn1cc(C2=NOC(C(=O)Nc3ccc4c(c3)OCO4)C2)c(C)n1 (stereo not given) ?
CYP2C9 inhib: 45; CYP2C19 act: 1; CYP2C19 inh: -4; CYP2C9 activ: 0.6

How did CCNC(=O)C(=O)NCCc1ccc(Cl)cc1 do in these assays?
CYP2C9 inhib: 9; CYP2C19 act: 0.4; CYP2C19 inh: 59*; CYP2C9 activ: 0.9

Results for CCOC(=O)C(C)c1ccc2cc(OC)ccc2c1 (stereo not given) ?
CYP2C9 inhib: -28; CYP2C19 act: 0.5; CYP2C19 inh: 52*; CYP2C9 activ: 1.3

Results for CC(C)(C)NC(=O)C1CC(=O)OC12CCCCC2 (stereo not given) ?
CYP2C9 inhib: -11; CYP2C19 act: 1; CYP2C19 inh: -1; CYP2C9 activ: 1.1

Results for CS(=O)(=O)N(CC(=O)NCc1ccccn1)c1ccc2c(c1)OCCO2 ?
CYP2C9 inhib: -18; CYP2C19 act: 1.1; CYP2C19 inh: -14; CYP2C9 activ: 1.2

What do the screens show for `O=C(Nc1nnc(C2CC2)s1)c1cc(-c2ccccc2)nn1-c1ccccc1`?
CYP2C9 inhib: 34; CYP2C19 act: 0.8; CYP2C19 inh: 21; CYP2C9 activ: 0.7

What do the screens show for `CC1=NOC2(C1)N(C)c1ccccc1C2(C)C` (stereo not given)?
CYP2C9 inhib: 19; CYP2C19 act: 0.4; CYP2C19 inh: 58*; CYP2C9 activ: 0.8

Results for CCOC(=O)CN(C(=O)CNC(=O)c1ccco1)C(C(=O)NC1CCCCC1)c1cccc(OC)c1 (stereo not given) ?
CYP2C9 inhib: 39; CYP2C19 act: 0.6; CYP2C19 inh: 36; CYP2C9 activ: 0.6

What do the screens show for `C=CCSc1nnc(CSc2nc3sc4c(c3c(=O)[nH]2)CCCC4)n1-c1ccccc1`?
CYP2C9 inhib: 67*; CYP2C19 act: 0.6; CYP2C19 inh: 37; CYP2C9 activ: 0.3

How did Cc1c(C(=O)N2CCCC2)sc(NC(=O)c2cccc(Cl)c2)c1C#N do in these assays?
CYP2C9 inhib: 31; CYP2C19 act: 1.1; CYP2C19 inh: -12; CYP2C9 activ: 0.7

How did Cc1ccc(-n2nnc3c(=O)n(CC(=O)NCc4ccco4)cnc32)cc1 do in these assays?
CYP2C9 inhib: -113; CYP2C19 act: 0.8; CYP2C19 inh: 17; CYP2C9 activ: 2.1*

Results for Clc1ccccc1CSc1nnc(Cn2cnc3ccccc32)n1-c1ccccc1 ?
CYP2C9 inhib: 2; CYP2C19 act: 0.4; CYP2C19 inh: 61*; CYP2C9 activ: 1

How did O=S(=O)(c1cccc2nsnc12)N1CCN(C/C=C/c2ccccc2)CC1 do in these assays?
CYP2C9 inhib: 16; CYP2C19 act: 0.7; CYP2C19 inh: 28; CYP2C9 activ: 0.8

How did O=C(CCc1ccccc1)NNC(=O)C12CC3CC(CC(C3)C1)C2 do in these assays?
CYP2C9 inhib: 4; CYP2C19 act: 1.1; CYP2C19 inh: -9; CYP2C9 activ: 1

Results for CCN1CCN(c2nc3c(c(=O)[nH]c(=O)n3C)n2CCCSc2ncccn2)CC1 ?
CYP2C9 inhib: -13; CYP2C19 act: 1.2; CYP2C19 inh: -16; CYP2C9 activ: 1.1

Results for Cc1ccc(S(=O)(=O)N(CC(=O)O)Cc2ccccc2F)cc1 ?
CYP2C9 inhib: 51*; CYP2C19 act: 1; CYP2C19 inh: -2; CYP2C9 activ: 0.5

How did CCOc1cc(/C=C(/C#N)C(=O)Nc2ccc(O)cc2)cc(Br)c1O do in these assays?
CYP2C9 inhib: 94*; CYP2C19 act: 0.4; CYP2C19 inh: 61*; CYP2C9 activ: 0.1

What do the screens show for `Cn1c(CN2CCCCC2)nc2cc(NC(=O)c3cccs3)ccc21`?
CYP2C9 inhib: 87*; CYP2C19 act: 0; CYP2C19 inh: 99*; CYP2C9 activ: 0.1

What do the screens show for `COCCN(Cc1cc2cc(C)cc(C)c2nc1Cl)C(=O)Nc1ccccc1`?
CYP2C9 inhib: 67*; CYP2C19 act: 0.6; CYP2C19 inh: 39; CYP2C9 activ: 0.3

Results for Cc1ccc(-c2noc(CCC(=O)N3CCCC3)n2)cc1 ?
CYP2C9 inhib: 52*; CYP2C19 act: 0.5; CYP2C19 inh: 52*; CYP2C9 activ: 0.5

How did Cc1onc(-c2ccccc2)c1C(=O)N1CCCc2ccccc21 do in these assays?
CYP2C9 inhib: 22; CYP2C19 act: 0.3; CYP2C19 inh: 69*; CYP2C9 activ: 0.8

What do the screens show for `Cn1c(CCNC(=O)c2cccs2)nnc1SCC(=O)Nc1nc(-c2ccccc2)cs1`?
CYP2C9 inhib: 47; CYP2C19 act: 1; CYP2C19 inh: -4; CYP2C9 activ: 0.5

Results for O=C(N/N=C(\c1ccccc1)c1cccnc1)C(O)(c1ccccc1)c1ccccc1 ?
CYP2C9 inhib: 67*; CYP2C19 act: 0.7; CYP2C19 inh: 28; CYP2C9 activ: 0.3

Results for COc1ccc(NC(=O)CSc2nnc(Cc3cccn3C)n2CCc2ccccc2)c(OC)c1 ?
CYP2C9 inhib: 47; CYP2C19 act: 0.3; CYP2C19 inh: 75*; CYP2C9 activ: 0.5

What do the screens show for `Cc1ccc(S(=O)(=O)NC(=O)Nc2nnc(C)s2)cc1`?
CYP2C9 inhib: 3; CYP2C19 act: 0.9; CYP2C19 inh: 6; CYP2C9 activ: 1

Results for CN1CCN(c2ccccc2NC(=O)c2cc(Br)ccc2Cl)CC1 ?
CYP2C9 inhib: 10; CYP2C19 act: 0.9; CYP2C19 inh: 15; CYP2C9 activ: 0.9

How did CCOc1ccccc1NC(=O)CCC(=O)O do in these assays?
CYP2C9 inhib: 21; CYP2C19 act: 0.8; CYP2C19 inh: 22; CYP2C9 activ: 0.8

What do the screens show for `C=CCNC(=O)C(=O)NN=C1CCN(C)CC1`?
CYP2C9 inhib: -4; CYP2C19 act: 1.1; CYP2C19 inh: -8; CYP2C9 activ: 1

How did Cc1ccc(C(=O)NCc2ccco2)cc1S(=O)(=O)N1CCOCC1 do in these assays?
CYP2C9 inhib: 4; CYP2C19 act: 1; CYP2C19 inh: -3; CYP2C9 activ: 1

What do the screens show for `CNc1nc(C)c(C(=O)OCc2ccccc2)s1`?
CYP2C9 inhib: 54*; CYP2C19 act: 0.2; CYP2C19 inh: 85*; CYP2C9 activ: 0.5

How did Clc1ccc(-c2nnn(Cc3nc4ccccc4s3)n2)cc1 do in these assays?
CYP2C9 inhib: -26; CYP2C19 act: 1.1; CYP2C19 inh: -5; CYP2C9 activ: 1.3
